Source: PubChem
KDM5B inhibitor: Primary screen for KDM5B Histone Demethylases FDH-coupled qHTS. actives 2.6% (n = 220,000). KDM5B demethylase, FDH-coupled NADH fluorescence (FDH is formaldehyde dehydrogenase). Lysine-specific demethylase 5B (Homo sapiens), Q9UGL1. Potency, µM (series often up to 57.7 µM), most hits filed as inhibitors. AID 1347165, 2019; further: potency means the concentration at half of the fitted maximal effect; 0% is about no effect; nearly all actives have a fitted effect of over 70% in size
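Inhibition is measured as reduced NADH fluorescence generation from FDH coupling to formaldehyde release. Truncated KDM5BΔAP at 200 nM final acts on H3K4me3 peptide (12.5 µM in substrate mix) in pH 7.5 HEPES buffer with Tween-20, 30 min, room temperature.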
HEK293 viab: GF-AFC viability counterscreen for inhibitors of alpha-synuclein gene (SNCA) expression. AID 1671193, 2021. Potency, µM (series often up to 57.1 µM), for the others: at the top dose activity change, negative = cytotoxicity, actives largely listed as cytotoxic. HEK-293-SNCA-luc viability, GF-AFC fluorescence, 24 h. actives 0.12% (n = 150,000);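 further: potency means the concentration at half of the fitted maximal effect; 0% = DMSO-treated cells and -100% = medium-only wells without cells; nearly all actives have a fitted effect of over 30% in size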
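Cytotoxicity counterscreen: after 24 h compound treatment of genome-edited SNCA-luciferase HEK-293 cells, live-cell protease substrate GF-AFC read by fluorescence after 30 min; activity scaled between DMSO (0%) and medium-only (-100%), curves Hill-fitted.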
SNCA expr inh: Primary qHTS assay for inhibitors of alpha-synuclein gene (SNCA) expression. HEK-293 SNCA-luciferase knock-in, luminescence, 24 h. Potency, µM (titrated, usually from 57.2 µM), for inactives: top-dose activity change, negative = inhibition, hits mostly inhibitors. AID 1671194, 2021. actives 0.17% (n = 140,000);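 further: potency means the concentration at half of the fitted maximal effect; plate controls were DMSO cells for no effect and cell-free wells for full effect; nearly all actives have a fitted effect of over 45% in size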
IP6K1 inhibitor: Primary qHTS assay for small molecule inhibitors of Inositol hexaphosphate kinase 1 (IP6K1); IP6K1 kinase, ADP-Glo luminescence, 2 h; stronger effect = lower value; activity change, % (series mostly up to about 58 µM); actives 0.81% (n = 140,000); AID 1645851, 2021; in the data active means activity change below about -25%; further: on the % scale 0 is the no-effect control and ±100 the full control effect
Target sequence (Q92551 whole entry, looked up): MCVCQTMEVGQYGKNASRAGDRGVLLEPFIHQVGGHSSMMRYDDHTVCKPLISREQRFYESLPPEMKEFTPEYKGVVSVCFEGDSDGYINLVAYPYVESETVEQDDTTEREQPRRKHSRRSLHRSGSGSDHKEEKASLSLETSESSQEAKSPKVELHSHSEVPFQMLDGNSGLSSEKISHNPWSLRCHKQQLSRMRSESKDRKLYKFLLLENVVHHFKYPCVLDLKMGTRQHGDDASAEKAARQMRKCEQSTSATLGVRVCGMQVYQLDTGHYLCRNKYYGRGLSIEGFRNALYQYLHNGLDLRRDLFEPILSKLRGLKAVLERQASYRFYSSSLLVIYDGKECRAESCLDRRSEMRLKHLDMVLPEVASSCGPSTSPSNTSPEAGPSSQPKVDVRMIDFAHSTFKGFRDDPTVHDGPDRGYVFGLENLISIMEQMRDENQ
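ADP-Glo luminescence measures ADP made by human IP6K1 during a 2 h RT reaction with ATP/IP6 (mix at 1.3 mM/130 uM); top library doses 57.5 and 19.1 uM final.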
IP6K1 inh cnf: Confirmatory qHTS assay for small molecule inhibitors of Inositol hexaphosphate kinase 1 (IP6K1); shares compounds with IP6K1 inhibitor; actives 13% (n = 1,200); Potency, µM (series often up to 49 µM), for inactives: top-dose activity change, negative = inhibition, hits mostly inhibitors; recombinant IP6K1 kinase, ADP-Glo luminescence, 2 h; further: potency means the concentration at half of the fitted maximal effect; on the % scale 0 is the no-effect control and ±100 the full control effect; nearly all actives have a fitted effect of over 65% in size
Numbers without * were called inactive; i = inactive; ? = inconclusive; · = not tested or not shown; ! = a repeat was not active; [ ] = another dose, or the depositor's remark. Rows were chosen to be rich in hits. Some 3% of all compounds tested hit in one or more screens of this group. Unless noted, the call rests on the fitted dose curve; in most records, active means well fitted curve in the direction sought with a large enough effect; inconclusive means small, poorly fitted or top-dose-only effect, or another doubt; inactive means no such curve, though single readings can be large; an effect the other way counts as inactive or inconclusive.

SMILES	KDM5B inhibitor	HEK293 viab	SNCA expr inh	IP6K1 inhibitor	IP6K1 inh cnf
C=C1C(=O)O[C@@H]2[C@H]3C(C)=CC(=O)C3=C(C)[C@@H](OC(=O)/C(C)=C\C)[C@H](O)[C@@H]12	·	?	·	8	·
Cc1noc(-c2ccc(N3CCC(C)CC3)c([N+](=O)[O-])c2)n1	i	-7%	90%	-36*	?
COP(=O)(OC)c1nc(-c2ccc([N+](=O)[O-])cc2)oc1NCc1ccc(F)cc1	i	·	·	·	·
Cc1noc(C)c1-c1cc(-c2ccccc2O)cn2cncc12	i	2%[87.6 µM]	-12%[87.6 µM]	-6	·
CCOC(=O)C1CCCN(C(=O)c2ccc3c(c2)sc2nc(-c4ccc(C)cc4C)cn23)C1 (stereo not given)	i	-12%	33%	-3	·
COc1ccc(-c2cc3c(=O)n(CCNC(=O)c4ccc(OC)c(OC)c4)ccn3n2)cc1	?	-6%	95%	-9	·
O=C(NCCc1ccccc1F)c1ccncc1	i	·	·	·	·
CC(C)Oc1ccc(CNC(=O)c2noc(-c3ccc[nH]c3=O)n2)cc1	i	3%	44%	0	·
O=C(NCc1ccc(Cl)cc1)c1ccc2nnc(Cc3ccc(Cl)cc3)n2c1	·	-7%	?	-11	·
O=C(c1ccccc1)N1Cc2[nH]cnc2C[C@H]1c1nc(-c2ccc(Cl)cc2)no1	i	-19%[87.6 µM]	?	-39*	?
CCOCCNc1ncnc2c1CN(C1CCCNCC1)C(=O)CN2C (stereo not given)	?	5%	13%	-28*	-9%
O=C1N(c2ccccc2)c2ccccc2C12CCN(CC1CCCCC1)C2 (stereo not given)	i	-7%	-1%	0	·
COc1ccc(Nc2ccnc(N3CCC(C(=O)NCC(F)(F)F)CC3)n2)cc1	·	-5%[12.5 µM]	-3%	-1	·
COC(=O)N1CCC(N2C(=O)c3c(c(C)nn3-c3ccccc3)C2C)C1 (stereo not given)	·	·	·	-1	·
Cn1cccc1-c1noc(C2CCN(Cc3nc(-c4ccc(F)cc4)no3)CC2)n1	·	4%	-3%	2	·
O=C(CCc1ncc(-c2c(F)cccc2F)o1)Nc1ccccn1	i	·	·	·	·
CN(C)C(=O)CN1CCN(C(C(=O)O)c2c[nH]c3ccc(OCc4ccccc4)cc23)CC1 (stereo not given)	i	·	·	·	·
O=C(CCn1cncn1)N1CCC(c2nccn2Cc2cccnc2)CC1	i	14%	28%	-38*	-16%
COc1ccc(-c2ccc3c(c2)C(=O)N2CC[C@H](n4nnc(C(N)=O)c4C(N)=O)C[C@H]2C(=O)N3)c(OC)c1	i	-1%	20%	-44*	?
Cc1ccc(NC(=O)c2cc(S(=O)(=O)N3CCCc4ccccc43)ccc2F)cc1F	i	-1%	-19%	-29*	-9%
COc1ccccc1-c1cccc(CN2CCCC(C(=O)NC3CCCC3)C2)c1 (stereo not given)	·	-25%	?	-14	·
O=C(O)Cn1nnc(-c2ccc(OCc3cccc(C(F)(F)F)c3)cc2)n1	?	1%	6%	-30*	?
O=C(Nc1ccc(Cl)cc1)N1CCN(c2nccc(Nc3ccccc3Cl)n2)CC1	·	-1%	-5%	5	·
COc1cc(CNC(=O)c2ccc3c(c2)NC(C)(CNc2ccccc2)CO3)cc(OC)c1 (stereo not given)	?	-7%	?	-10	·
Cc1ccc2c(c1)C(=O)C(=O)N2Cc1ccc(OC(C)C)cc1	i	?	?	-38*	-10%
SMILES	KDM5B inhibitor	HEK293 viab	SNCA expr inh	IP6K1 inhibitor	IP6K1 inh cnf
COc1ccc(-c2cc(C(=O)NCc3c(C)cc(C)[nH]c3=O)c3c(c2)N(C(C)C)CCO3)cc1OC	35µM*	-14%	?	-27*	?
Nc1c(S(=O)(=O)O)cc(Nc2ccc(Nc3nc(Cl)nc(Nc4ccc(S(=O)(=O)O)cc4)n3)c(S(=O)(=O)O)c2)c2c1C(=O)c1ccccc1C2=O	·	-16%	-5%	·	2.9µM*
CN(C)c1ccc(C(=C2C=CC(=[N+](C)C)C=C2)c2ccccc2)cc1	·	-78%[23.9 µM]	?	-42*	15µM*
CCOC(=O)c1c(NC(C)=O)c2c3c(sc2n1Cc1nc(-c2ccccc2Cl)oc1C)CCCC3	?	-23%	?	-30*	11%
O=C(O)c1ccc2c(c1)nc(Nc1cccc(Cl)c1)c1ccncc12	·	-33%	?	-35*	?
COc1ccc(CNC(=O)C2CCCN(c3nccc(Nc4ccccc4F)n3)C2)cc1 (stereo not given)	·	8%[12.5 µM]	-11%	4	·
COc1ccc(NC(=O)c2nnn(Cc3ccccc3C)c2N)c(OC)c1	?	-16%	?	-27*	-11%
COc1ccc(CN2CCc3nc(C(=O)Nc4ccc(Cl)cc4)oc3CC2)cn1	?	-19%[87.6 µM]	6%[87.6 µM]	-3	·
Cc1cc(C)cc(C(=O)NCc2nnc3c(-c4nc(C5CC5)no4)cccn23)c1	?	-1%	-6%	1	·
O=C(Cc1ccccc1)Nc1sc2c(c1C(=O)Nc1ccccc1Cl)CCCCC2	i	3%	-23%	-2	·
CNC(=O)C1CCCN(Cc2cccc(-c3cccs3)c2)C1 (stereo not given)	·	·	·	13	·
Cc1ccc(C)c(Cn2cc(S(=O)(=O)c3ccc(Cl)cc3)c(=O)c3cc(F)ccc32)c1	i	10%	-3%	-25*	6%
Cc1cn2nc(C(=O)Nc3ccc(N(C)C)cc3)cc2c(N(C)Cc2ccccc2)n1	?	-28%	99%	-2	·
COc1ccccc1-c1ccc(CN2CCCCC2C(=O)NC2CCCC2)cc1 (stereo not given)	·	·	·	4	·
Cc1cccc(C)c1-n1c(=O)c2cnc(Nc3ccc(N4CCN(C)CC4)cc3)nc2n2c3ccccc3nc12	·	?	·	18	·
CCOc1cc(-c2ccc(OC(=O)c3ccc(C)cc3)c(OC)c2)cc(=O)c2c(C)oc(C)c12	?	4%	2%	-27*	3%
CC(C)Oc1ccc2c(NC(=O)CN3CCCC3=O)nn(Cc3ccccc3)c2c1	i	-7%	22%	-33*	-4%
O=C(O)COc1ccc(-c2nccc3c2C(=O)N(Cc2cccc(C(F)(F)F)c2)CC(CNC(=O)C2CCOCC2)O3)cc1 (stereo not given)	?	?	?	1	·
Cc1cc(C)c(CNC(=O)c2cc(-c3ccc(F)cc3)cc3ncn(C)c23)c(=O)[nH]1	?	-4%[87.6 µM]	0%[87.6 µM]	-1	·
O=C(Cn1cc(SCc2cccc(F)c2)c2ccccc21)N1CCCC1	i	-4%	104%	-97*	?
O=C([C@@H]1OCCN(C2CC2)[C@H]1c1ccccc1)N1CCC(Cc2ccccc2)CC1	·	0%	4%	6	·
COc1ccc(-c2nc(-c3nnn4c3COC(c3ccccc3Cl)C4)no2)cc1 (stereo not given)	i	5%	-12%	3	·
Cc1ccc(CN2CCNC(=O)C2CC(=O)N(CC(C)C)CC(C)C)cc1 (stereo not given)	?	-3%	?	-7	·
COc1ccc(-c2ccc(C(=O)NC3CC(c4cc(=O)[nH]c(N)n4)C3)o2)cc1 (stereo not given)	i	-4%	102%	-30*	?
Cc1nn(-c2ccccc2)c2c1C(C)N(C1CCCN([S+](=O)([O-])c3c(C)noc3C)C1)C2=O (stereo not given)	·	·	·	1	·
CC1(C(=O)NCc2cnccn2)CCc2cnc(NCc3ccccc3)nc21 (stereo not given)	?	0%[87.6 µM]	?	8	·
O=C(NCc1ccc(-c2cnc3c(Oc4ccccc4)nccn23)cc1)c1ccn[nH]1	?	2%[87.6 µM]	-6%[87.6 µM]	-4	·
Cn1cnnc1CC1CCN(C(=O)CCc2ccccc2)CC1	·	-6%	?	-6	·
